Measurements published in PubChem BioAssay (EPA / NIEHS).
Some structures have more than one record in an assay (separate samples or runs), and their calls can disagree. Activity calls are given as the source filed them. How the source made its calls: active means hit-call score of the fitted dose curve at least 0.9, where 1 is the maximum; inactive means score below 0.9.

Test: ATG_M_61_CIS: Attagene CIS-FACTORIAL HepG2 Assay for M61 Transcription Factor (Internal Marker) (AID 2282937)
Conditions: HepG2 Attagene CIS-FACTORIAL M61 internal marker reporter; actives raise or lower the signal
Method in brief: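 Fluorescence from labelled cDNA fragments, separated by capillary electrophoresis, quantifies reporter induction. HepG2 cells bearing transiently transfected cis-promoter MRTUs were incubated with test chemical for 24 h; DMSO defined baseline for gain/loss fitting.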

SMILES | outcome
NC(N)=NC(N)=NCCc1ccccc1 | inactive
CC/C=C\CCOC(=O)C(C)C | inactive
CC(C)=CCCC(C)=CC(=O)O | inactive
CCC=C(C)C=O | inactive
C=C1CC[C@H]2O[C@]2(C)CC[C@@H]2[C@@H]1CC2(C)C | inactive
CCC(=O)OC/C=C(\C)CCC=C(C)C | inactive
CCO[Si](CCC#N)(OCC)OCC | inactive
CC(C)(O)CCc1ccccc1 | inactive
CC(=O)C1C(=O)C=C(C)OC1=O (stereo not drawn) | inactive
CCc1cccc(O)c1 | inactive
CC(CO)(CO)[N+](=O)[O-] | inactive
C[C@H](CCC(=O)O)[C@H]1CC[C@H]2[C@@H]3CC[C@@H]4C[C@H](O)CC[C@]4(C)[C@H]3CC[C@]12C | inactive
CCC(C)(C)C1CCC(OC)CC1 (stereo not drawn) | inactive
C=CC(=O)OCC(CO)(COC(=O)C=C)COC(=O)C=C | inactive
CN(C)c1ccc(C=O)cc1 | inactive
CC1=CCC(C(C)(C)O)CC1 (stereo not drawn) | inactive
CC(=O)CC(=O)N(C)C | inactive

SMILES | outcome
CCCc1ccc(O)cc1 | inactive
C=C1CC/C=C(\C)CC[C@@H]2[C@@H]1CC2(C)C | inactive
C=CC(C)(CCC=C(C)C)OC(=O)CC (stereo not drawn) | inactive
CCCCCCCCCCOC(=O)c1ccccc1C(=O)OCCCCCCCC | inactive
CC(O)COCC(C)O (stereo not drawn) | inactive
O=C1CCCCCCCCCCCC(=O)OCCO1 | inactive
NC(=O)c1c(Cl)cccc1Cl | inactive
c1ccc2c(c1)-c1ccc3ccc4cccc5cc-2c1c3c45 | inactive
CC1=C(C=O)C(C)(C)CCC1 | inactive
CC(C)OB(OC(C)C)OC(C)C | inactive
COc1ccc2[nH]cc(CCNC(C)=O)c2c1 | inactive
CCC(=O)OCC=Cc1ccccc1 | inactive
CC(C)CCOC(=O)CC(C)C | inactive
C#C[C@]1(O)CC[C@H]2[C@@H]3CCc4cc(O)ccc4[C@H]3CC[C@@]21C | inactive
O=c1cc[nH]cc1 | inactive
CCC(C)(CCCC(C)C)OC(C)=O (stereo not drawn) | inactive
O=C1OCc2ccccc21 | inactive

Test: ATG_EGR_CIS: Attagene CIS-FACTORIAL HepG2 Assay for human Early Growth Response 1 (EGR1) (AID 2282938)
Conditions: HepG2 Attagene CIS-FACTORIAL EGR reporter mRNA; actives raise or lower the signal
Method in brief: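 Cell-based multiplex transcription assay: HepG2 carrying transfected cis-element reporter units, 24 h chemical treatment. Fluorescence from capillary electrophoresis of RT-PCR products gives mRNA levels; fitting is bidirectional relative to DMSO.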

SMILES | outcome | AC50
NC(N)=NC(N)=NCCc1ccccc1 | inactive | 
CC/C=C\CCOC(=O)C(C)C | inactive | 
CC(C)=CCCC(C)=CC(=O)O | inactive | 
CCC=C(C)C=O | inactive | 
C=C1CC[C@H]2O[C@]2(C)CC[C@@H]2[C@@H]1CC2(C)C | inactive | 
CCC(=O)OC/C=C(\C)CCC=C(C)C | inactive | 
CCO[Si](CCC#N)(OCC)OCC | inactive | 
CC(C)(O)CCc1ccccc1 | inactive | 
CC(=O)C1C(=O)C=C(C)OC1=O (stereo not drawn) | inactive | 
CCc1cccc(O)c1 | inactive | 
CC(CO)(CO)[N+](=O)[O-] | inactive | 
C[C@H](CCC(=O)O)[C@H]1CC[C@H]2[C@@H]3CC[C@@H]4C[C@H](O)CC[C@]4(C)[C@H]3CC[C@]12C |  | 25.2 µM (active)
CCC(C)(C)C1CCC(OC)CC1 (stereo not drawn) | inactive | 
C=CC(=O)OCC(CO)(COC(=O)C=C)COC(=O)C=C |  | 5.52 µM (active)
CN(C)c1ccc(C=O)cc1 | inactive | 
CC1=CCC(C(C)(C)O)CC1 (stereo not drawn) | inactive | 
CC(=O)CC(=O)N(C)C | inactive | 

SMILES | outcome | AC50
CCCc1ccc(O)cc1 | inactive | 
C=C1CC/C=C(\C)CC[C@@H]2[C@@H]1CC2(C)C | inactive | 
C=CC(C)(CCC=C(C)C)OC(=O)CC (stereo not drawn) | inactive | 
CCCCCCCCCCOC(=O)c1ccccc1C(=O)OCCCCCCCC | inactive | 
CC(O)COCC(C)O (stereo not drawn) | inactive | 
O=C1CCCCCCCCCCCC(=O)OCCO1 | inactive | 
NC(=O)c1c(Cl)cccc1Cl | inactive | 
c1ccc2c(c1)-c1ccc3ccc4cccc5cc-2c1c3c45 | inactive | 
CC1=C(C=O)C(C)(C)CCC1 | inactive | 
CC(C)OB(OC(C)C)OC(C)C | inactive | 
COc1ccc2[nH]cc(CCNC(C)=O)c2c1 | inactive | 
CCC(=O)OCC=Cc1ccccc1 | inactive | 
CC(C)CCOC(=O)CC(C)C | inactive | 
C#C[C@]1(O)CC[C@H]2[C@@H]3CCc4cc(O)ccc4[C@H]3CC[C@@]21C | inactive | 
O=c1cc[nH]cc1 | inactive | 
CCC(C)(CCCC(C)C)OC(C)=O (stereo not drawn) | inactive | 
O=C1OCc2ccccc21 | inactive | 
